Test results reported in paper PMC11062922 (Nature Chemical Biology, 2023).
Read-outs that look alike come from different tables or passages of the source.

Tests used:
AURKB = settings: read-out: apparent Kd, n = 1
CDKL5 = settings: read-out: apparent Kd, n = 1
[1] = compound concentrations:100 nM and 1000 nM (sheet 'Lestaurtinib' of Supplementary Table 1),run:Lestaurtinib_02473_R1,Plate:MR010
[2] = compound concentrations:100 nM and 1000 nM (sheet 'Lestaurtinib' of Supplementary Table 1),run:Lestaurtinib_02487_R1,Plate:MR012
[3] = compound concentrations:100 nM and 1000 nM (sheet 'Lestaurtinib' of Supplementary Table 1),run:Lestaurtinib_02487_R2,Plate:MR012
[4] = compound concentrations:100 nM and 1000 nM (sheet 'Lestaurtinib' of Supplementary Table 1),run:Lestaurtinib_02566_R1,Plate:MR014
[5] = compound concentrations:100 nM and 1000 nM (sheet 'Lestaurtinib' of Supplementary Table 1),run:Lestaurtinib_02572_R1,Plate:MR015
[6] = compound concentrations:100 nM and 1000 nM (sheet 'Lestaurtinib' of Supplementary Table 1),run:Lestaurtinib_02577_R1,Plate:MR016
[7] = compound concentrations:100 nM and 1000 nM (sheet 'Lestaurtinib' of Supplementary Table 1),run:Lestaurtinib_02584_R1,Plate:MR017
[8] = compound concentrations:100 nM and 1000 nM (sheet 'Lestaurtinib' of Supplementary Table 1),run:Lestaurtinib_02584_R2,Plate:MR017
[9] = compound concentrations:100 nM and 1000 nM (sheet 'Lestaurtinib' of Supplementary Table 1),run:Lestaurtinib_02584_R3,Plate:MR017

Substance Lestaurtinib has a potency estimated from few doses (AURKB; [1]) of 144 nM, a potency estimated from few doses (AURKB; [2]) of 224 nM and a potency estimated from few doses (AURKB; [3]) of 219 nM. It also gave a potency estimated from few doses (AURKB; compound concentrations:100 nM and 1000 nM (sheet 'Lestaurtinib' of Supplementary Table 1),run:Lestaurtinib_02496_R2,Plate:MR013) of 115 nM, a potency estimated from few doses (AURKB; [4]) of 273 nM and a potency estimated from few doses (AURKB; compound concentrations:100 nM and 1000 nM (sheet 'Lestaurtinib' of Supplementary Table 1),run:Lestaurtinib_02566_R2,Plate:MR014) of 297 nM. For the same substance, the potency estimated from few doses (AURKB; [5]) was 271 nM, the potency estimated from few doses (AURKB; compound concentrations:100 nM and 1000 nM (sheet 'Lestaurtinib' of Supplementary Table 1),run:Lestaurtinib_02572_R3,Plate:MR015) was 151 nM and the potency estimated from few doses (AURKB; [6]) was 239 nM. The potency estimated from few doses (AURKB; [7]) was 236 nM, the potency estimated from few doses (AURKB; [8]) was 271 nM and the potency estimated from few doses (AURKB; [9]) was 237 nM. The potency estimated from few doses (AURKB; compound concentrations:100 nM and 1000 nM (sheet 'Lestaurtinib' of Supplementary Table 1),run:Lestaurtinib_02601_R2,Plate:MR018) was 240 nM, the potency estimated from few doses (AURKB; compound concentrations:100 nM and 1000 nM (sheet 'Lestaurtinib' of Supplementary Table 1),run:Lestaurtinib_02606_R1,Plate:MR019) was 271 nM and the potency estimated from few doses (AURKB; compound concentrations:100 nM and 1000 nM (sheet 'Lestaurtinib' of Supplementary Table 1),run:Lestaurtinib_02624_R1,Plate:MR020) was 259 nM. It also gave a potency estimated from few doses (AURKB; compound concentrations:100 nM and 1000 nM (sheet 'Lestaurtinib' of Supplementary Table 1),run:Lestaurtinib_02624_R2,Plate:MR020) of 278 nM, a potency estimated from few doses (AURKB; compound concentrations:100 nM and 1000 nM (sheet 'Lestaurtinib' of Supplementary Table 1),run:Lestaurtinib_02624_R3,Plate:MR020) of 260 nM and a potency estimated from few doses (AURKB; compound concentrations:100 nM and 1000 nM (sheet 'Lestaurtinib' of Supplementary Table 1),run:Lestaurtinib_02724_R1,Plate:MR021) of 414 nM. It also gave a potency estimated from few doses (AURKB; compound concentrations:100 nM and 1000 nM (sheet 'Lestaurtinib' of Supplementary Table 1),run:Lestaurtinib_02724_R2,Plate:MR021) of 253 nM, a potency estimated from few doses (AURKB; compound concentrations:100 nM and 1000 nM (sheet 'Lestaurtinib' of Supplementary Table 1),run:Lestaurtinib_02724_R3,Plate:MR021) of 80.5 nM and a potency estimated from few doses (AURKB; compound concentrations:100 nM and 1000 nM (sheet 'Lestaurtinib' of Supplementary Table 1),run:Lestaurtinib_02741_R1,Plate:MR023) of 289 nM. For the same substance, the potency estimated from few doses (AURKB; compound concentrations:100 nM and 1000 nM (sheet 'Lestaurtinib' of Supplementary Table 1),run:Lestaurtinib_02741_R2,Plate:MR023) was 259 nM, the potency estimated from few doses (AURKB; compound concentrations:100 nM and 1000 nM (sheet 'Lestaurtinib' of Supplementary Table 1),run:Lestaurtinib_02748_R1,Plate:MR024) was 229 nM and the potency estimated from few doses (AURKB; compound concentrations:100 nM and 1000 nM (sheet 'Lestaurtinib' of Supplementary Table 1),run:Lestaurtinib_02748_R2,Plate:MR024) was 286 nM. For the same substance, the potency estimated from few doses (AURKB; compound concentrations:100 nM and 1000 nM (sheet 'Lestaurtinib' of Supplementary Table 1),run:Lestaurtinib_02752_R1,Plate:MR025) was 290 nM, the potency estimated from few doses (AURKB; compound concentrations:100 nM and 1000 nM (sheet 'Lestaurtinib' of Supplementary Table 1),run:Lestaurtinib_02765_R1,Plate:MR026) was 275 nM and the potency estimated from few doses (AURKB; compound concentrations:100 nM and 1000 nM (sheet 'Lestaurtinib' of Supplementary Table 1),run:Lestaurtinib_02765_R3,Plate:MR026) was 350 nM. The potency estimated from few doses (AURKB; compound concentrations:100 nM and 1000 nM (sheet 'Lestaurtinib' of Supplementary Table 1),run:Lestaurtinib_02766_R2,Plate:MR027) was 95.3 nM, the potency estimated from few doses (AURKB; compound concentrations:100 nM and 1000 nM (sheet 'Lestaurtinib' of Supplementary Table 1),run:Lestaurtinib_02768_R1,Plate:MR028) was 151 nM and the potency estimated from few doses (AURKB; compound concentrations:100 nM and 1000 nM (sheet 'Lestaurtinib' of Supplementary Table 1),run:Lestaurtinib_02768_R2,Plate:MR028) was 146 nM. For the same substance, the potency estimated from few doses (AURKB; compound concentrations:100 nM and 1000 nM (sheet 'Lestaurtinib' of Supplementary Table 1),run:Lestaurtinib_02768_R3,Plate:MR028) was 169 nM, the potency estimated from few doses (AURKB; compound concentrations:100 nM and 1000 nM (sheet 'Lestaurtinib' of Supplementary Table 1),run:Lestaurtinib_02795_R2,Plate:MR022) was 132 nM and the potency estimated from few doses (AURKB; compound concentrations:100 nM and 1000 nM (sheet 'Lestaurtinib' of Supplementary Table 1),run:Lestaurtinib_02795_R3,Plate:MR022) was 269 nM. For the same substance, the potency estimated from few doses (AURKB; compound concentrations:100 nM and 1000 nM (sheet 'Lestaurtinib' of Supplementary Table 1),run:Lestaurtinib_02802_R2,Plate:MR029) was 144 nM, the potency estimated from few doses (AURKB; compound concentrations:100 nM and 1000 nM (sheet 'Lestaurtinib' of Supplementary Table 1),run:Lestaurtinib_02802_R3,Plate:MR029) was 83.6 nM and the potency estimated from few doses (AURKB; compound concentrations:100 nM and 1000 nM (sheet 'Lestaurtinib' of Supplementary Table 1),run:Lestaurtinib_02896_R3,Plate:MR030) was 218 nM. The potency estimated from few doses (AURKB; compound concentrations:100 nM and 1000 nM (sheet 'Lestaurtinib' of Supplementary Table 1),run:Lestaurtinib_03172_R1,Plate:MR031) was 146 nM, the potency estimated from few doses (AURKB; compound concentrations:100 nM and 1000 nM (sheet 'Lestaurtinib' of Supplementary Table 1),run:Lestaurtinib_03172_R3,Plate:MR031) was 290 nM and the potency estimated from few doses (AURKB; compound concentrations:100 nM and 1000 nM (sheet 'Lestaurtinib' of Supplementary Table 1),run:Lestaurtinib_03252_R2,Plate:MR032) was 136 nM. The potency estimated from few doses (AURKB; compound concentrations:100 nM and 1000 nM (sheet 'Lestaurtinib' of Supplementary Table 1),run:Lestaurtinib_03260_R2,Plate:MR033) was 243 nM, the potency estimated from few doses (CDKL5; compound concentrations:100 nM and 1000 nM (sheet 'Lestaurtinib' of Supplementary Table 1),run:Lestaurtinib_02339_R1,Plate:MR001) was 72.5 nM and the potency estimated from few doses (CDKL5; compound concentrations:100 nM and 1000 nM (sheet 'Lestaurtinib' of Supplementary Table 1),run:Lestaurtinib_02339_R2,Plate:MR001) was 37.7 nM. The potency estimated from few doses (CDKL5; compound concentrations:100 nM and 1000 nM (sheet 'Lestaurtinib' of Supplementary Table 1),run:Lestaurtinib_02364_R1,Plate:MR002) was 5.84 nM, the potency estimated from few doses (CDKL5; compound concentrations:100 nM and 1000 nM (sheet 'Lestaurtinib' of Supplementary Table 1),run:Lestaurtinib_02364_R3,Plate:MR002) was 158 nM and the potency estimated from few doses (CDKL5; compound concentrations:100 nM and 1000 nM (sheet 'Lestaurtinib' of Supplementary Table 1),run:Lestaurtinib_02367_R2,Plate:MR003) was 373 nM. The potency estimated from few doses (CDKL5; compound concentrations:100 nM and 1000 nM (sheet 'Lestaurtinib' of Supplementary Table 1),run:Lestaurtinib_02367_R3,Plate:MR003) was 37.9 nM, the potency estimated from few doses (CDKL5; compound concentrations:100 nM and 1000 nM (sheet 'Lestaurtinib' of Supplementary Table 1),run:Lestaurtinib_02381_R1,Plate:MR004) was 135 nM and the potency estimated from few doses (CDKL5; compound concentrations:100 nM and 1000 nM (sheet 'Lestaurtinib' of Supplementary Table 1),run:Lestaurtinib_02381_R2,Plate:MR004) was 149 nM. The potency estimated from few doses (CDKL5; compound concentrations:100 nM and 1000 nM (sheet 'Lestaurtinib' of Supplementary Table 1),run:Lestaurtinib_02381_R3,Plate:MR004) was 269 nM, the potency estimated from few doses (CDKL5; compound concentrations:100 nM and 1000 nM (sheet 'Lestaurtinib' of Supplementary Table 1),run:Lestaurtinib_02407_R1,Plate:MR005) was 43.6 nM and the potency estimated from few doses (CDKL5; compound concentrations:100 nM and 1000 nM (sheet 'Lestaurtinib' of Supplementary Table 1),run:Lestaurtinib_02407_R2,Plate:MR005) was 167 nM. For the same substance, the potency estimated from few doses (CDKL5; compound concentrations:100 nM and 1000 nM (sheet 'Lestaurtinib' of Supplementary Table 1),run:Lestaurtinib_02437_R1,Plate:MR007) was 32 nM, the potency estimated from few doses (CDKL5; compound concentrations:100 nM and 1000 nM (sheet 'Lestaurtinib' of Supplementary Table 1),run:Lestaurtinib_02437_R2,Plate:MR007) was 113 nM and the potency estimated from few doses (CDKL5; compound concentrations:100 nM and 1000 nM (sheet 'Lestaurtinib' of Supplementary Table 1),run:Lestaurtinib_02437_R3,Plate:MR007) was 2.19 nM. The potency estimated from few doses (CDKL5; compound concentrations:100 nM and 1000 nM (sheet 'Lestaurtinib' of Supplementary Table 1),run:Lestaurtinib_02438_R1,Plate:MR008) was 8.7 nM, the potency estimated from few doses (CDKL5; compound concentrations:100 nM and 1000 nM (sheet 'Lestaurtinib' of Supplementary Table 1),run:Lestaurtinib_02438_R2,Plate:MR008) was 181 nM and the potency estimated from few doses (CDKL5; compound concentrations:100 nM and 1000 nM (sheet 'Lestaurtinib' of Supplementary Table 1),run:Lestaurtinib_02438_R3,Plate:MR008) was 176 nM. For the same substance, the potency estimated from few doses (CDKL5; compound concentrations:100 nM and 1000 nM (sheet 'Lestaurtinib' of Supplementary Table 1),run:Lestaurtinib_02443_R2,Plate:MR009) was 27.1 nM, the potency estimated from few doses (CDKL5; compound concentrations:100 nM and 1000 nM (sheet 'Lestaurtinib' of Supplementary Table 1),run:Lestaurtinib_02443_R3,Plate:MR009) was 41.7 nM and the potency estimated from few doses (CDKL5; [1]) was 70.4 nM. For the same substance, the potency estimated from few doses (CDKL5; compound concentrations:100 nM and 1000 nM (sheet 'Lestaurtinib' of Supplementary Table 1),run:Lestaurtinib_02473_R3,Plate:MR010) was 212 nM, the potency estimated from few doses (CDKL5; compound concentrations:100 nM and 1000 nM (sheet 'Lestaurtinib' of Supplementary Table 1),run:Lestaurtinib_02482_R1,Plate:MR011) was 33.6 nM and the potency estimated from few doses (CDKL5; compound concentrations:100 nM and 1000 nM (sheet 'Lestaurtinib' of Supplementary Table 1),run:Lestaurtinib_02482_R2,Plate:MR011) was 27.4 nM. The potency estimated from few doses (CDKL5; [2]) was 190 nM, the potency estimated from few doses (CDKL5; [3]) was 449 nM and the potency estimated from few doses (CDKL5; compound concentrations:100 nM and 1000 nM (sheet 'Lestaurtinib' of Supplementary Table 1),run:Lestaurtinib_02496_R1,Plate:MR013) was 14.9 nM. For the same substance, the potency estimated from few doses (CDKL5; [4]) was 298 nM, the potency estimated from few doses (CDKL5; compound concentrations:100 nM and 1000 nM (sheet 'Lestaurtinib' of Supplementary Table 1),run:Lestaurtinib_02566_R3,Plate:MR014) was 21.2 nM and the potency estimated from few doses (CDKL5; [5]) was 389 nM. It also gave a potency estimated from few doses (CDKL5; [6]) of 82.6 nM, a potency estimated from few doses (CDKL5; compound concentrations:100 nM and 1000 nM (sheet 'Lestaurtinib' of Supplementary Table 1),run:Lestaurtinib_02577_R2,Plate:MR016) of 144 nM and a potency estimated from few doses (CDKL5; [7]) of 86.8 nM. The potency estimated from few doses (CDKL5; [8]) was 37.3 nM, the potency estimated from few doses (CDKL5; [9]) was 565 nM and the potency estimated from few doses (CDKL5; compound concentrations:100 nM and 1000 nM (sheet 'Lestaurtinib' of Supplementary Table 1),run:Lestaurtinib_02601_R1,Plate:MR018) was 966 nM.
